ADAM17 inh: inhibitors of human ADAM17 | P78536 | inhibition, % at 6.95 µM | recombinant ADAM17, EDANS/DABCYL FRET peptide cleavage | 370,000 compounds, 0.83% hits;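 active means inhibition above the mean of compounds lying between control limits plus 3 SD, set per campaign, cut at about 8.5% in these data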;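 further: 0% = DMSO-only wells as the low control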
rCAG RNA binder: r(CAG) repeat RNA binding. TO-PRO-1 dye displacement fluorescence. inhibition, % at 3 µM. 370,000 compounds, 1.3% hits;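 active means inhibition above the plate cutoff, the mean of all test compounds on that plate plus 3 SD, cut at about 35% in these data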;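 further: 0% = DMSO alone and 100% = 100 µM mitoxantrone as full dye displacement; higher means more dye released from RNA so lower well fluorescence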
ADAM10 inh: ADAM10 inhibition, QFRET primary screen. O14672. recombinant ADAM10, EDANS/DABCYL FRET peptide cleavage, 3 h. inhibition, % at 7 µM. 370,000 compounds, 0.62% hits. AID 720582;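 active means inhibition above a per-campaign cutoff equal to the mean of compounds falling between control-based bounds plus 3 SD, cut at about 20% in these data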;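 further: 0% = DMSO wells while the 100% control is not disclosed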
Target sequence (O14672 214-748 limits assumed): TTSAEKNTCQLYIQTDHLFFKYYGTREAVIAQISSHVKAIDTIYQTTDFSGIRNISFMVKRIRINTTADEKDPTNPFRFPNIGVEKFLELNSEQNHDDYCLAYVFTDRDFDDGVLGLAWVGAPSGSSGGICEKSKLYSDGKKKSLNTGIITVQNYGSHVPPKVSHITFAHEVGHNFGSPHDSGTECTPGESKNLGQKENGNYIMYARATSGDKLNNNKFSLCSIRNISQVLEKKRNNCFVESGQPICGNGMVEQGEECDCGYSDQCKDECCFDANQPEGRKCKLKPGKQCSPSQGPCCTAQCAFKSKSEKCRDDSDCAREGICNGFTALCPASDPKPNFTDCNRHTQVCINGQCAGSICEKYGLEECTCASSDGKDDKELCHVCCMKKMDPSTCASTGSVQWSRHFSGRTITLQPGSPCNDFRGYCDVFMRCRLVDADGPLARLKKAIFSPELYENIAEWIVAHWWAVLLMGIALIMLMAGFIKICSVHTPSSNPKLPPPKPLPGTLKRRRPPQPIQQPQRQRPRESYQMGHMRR
KLK7 zymogen act: activates the human kallikrein-7 zymogen; purified proKLK7, EDANS-DABCYL substrate fluorescence; 100% is mature enzyme control, 0% vehicle; AID 652039; 370,000 compounds, 0.9% hits; activation, % at 7 µM; P49862;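 active means activation above the mean of all tested compounds plus 3 SD, computed per campaign excluding outliers beyond control limits, cut at about 13% in these data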
NR3A LBD binder: modulates the human NR3A ligand-binding domain; NR3A LBD differential scanning fluorimetry, Tm shift; 0% = protein alone, 100% = glycine-bound protein; Tm shift relative to glycine control, % at 25 µM; 340,000 compounds, 2.5% hits; AID 1259313;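 active means melting temperature shift of at least 10% of the positive control shift, at one fixed dose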
AHR activator: human AHR activation. P35869. 320,000 compounds, 2.5% hits. AHR-responsive luciferase reporter cells, luminescence. activation, % at 5 µM; in the data active means activation above about 47%;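 further: 0% = vehicle wells and 100% = reference agonist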
rCAG binder conf: r(CAG) RNA repeat binding, confirmation; inhibition, % at 3 µM; 4,300 compounds, 70% hits; shares compounds with rCAG RNA binder; TO-PRO-1 dye displacement fluorescence;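 active means inhibition above a per-plate cutoff, the mean inhibition of sample wells plus 3 SD, cut at about 35% in these data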;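 further: loss of TO-PRO-1 fluorescence as compound displaces dye from 1x1 AA loop RNA; 0% = DMSO only wells and 100% = 100 µM mitoxantrone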
DNA CAG counter: DNA CAG dye complex inhibition counter-screen; shares compounds with rCAG RNA binder; d(CAG) DNA oligo TO-PRO-1 dye displacement, fluorescence; inhibition, % at 3 µM; 4,300 compounds, 94% hits;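 active means inhibition above its plate's cutoff, the mean test-well inhibition plus 3 SD, cut at about 4.8% in these data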;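 further: 0% = DNA dye mix with DMSO and 100% = 100 µM mitoxantrone; hits displace the dye from DNA and so lower well fluorescence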
Active calls of the source: *. The list is not random: actives were taken first. Their share in the collection is about 7%.

For Cc1ccccc1OCCC(=O)OCC(=O)Nc1c(C)nn(-c2ccccc2)c1C the results were ADAM17 inh -1, rCAG RNA binder -7, ADAM10 inh -1, KLK7 zymogen act 0, NR3A LBD binder -3 and AHR activator 1.
Screening O=c1cc(CSc2ccccc2)[nH]c2ccccc12 returned ADAM17 inh -2, rCAG RNA binder 1, ADAM10 inh 0, KLK7 zymogen act 0, NR3A LBD binder 1 and AHR activator 14.
CC(C)C(=O)N1CCN(c2ccc(NC(=O)c3cccs3)cc2)CC1 was read as ADAM17 inh 2, rCAG RNA binder -4, ADAM10 inh 3, KLK7 zymogen act 0, NR3A LBD binder -1 and AHR activator 9.
Screening O=C1NC[C@H](Cc2ccccc2)N(C[C@@H]2CCCN2C[C@H](Cc2ccccc2)N2C[C@H](Cc3ccccc3)N(CC3CCCCC3)C(=O)C2=O)C1=O returned ADAM17 inh 2, rCAG RNA binder 11, ADAM10 inh 5 and KLK7 zymogen act 0.
For O=S(=O)(CC1NCCc2ccccc21)NCCc1ccccc1 (stereo not given) the results were ADAM17 inh -6, rCAG RNA binder 2, ADAM10 inh -5 and KLK7 zymogen act 0.
`COC(=O)C(Cc1ccc(O)cc1)NS(=O)(=O)Cc1ccccc1` (stereo not given) gave ADAM17 inh -1, rCAG RNA binder 3, ADAM10 inh -1 and KLK7 zymogen act 0.
`COc1cc(-c2c(C#N)c(=O)[nH]c3c2c(C)nn3-c2ccccc2)ccc1O` gave ADAM17 inh -19, rCAG RNA binder 36*, ADAM10 inh -88, KLK7 zymogen act 5, NR3A LBD binder -3, AHR activator 2, rCAG binder conf 30 and DNA CAG counter 6.3*.
Cc1cccc(C)c1-n1cccc1/C=C1/C(=N)N2C(=NC1=O)SN=C2S(C)(=O)=O was read as ADAM17 inh -1, rCAG RNA binder 88*, ADAM10 inh 3, KLK7 zymogen act 0, NR3A LBD binder -4, AHR activator -2, rCAG binder conf 85* and DNA CAG counter 59*.
`Cc1cc(NS(=O)(=O)c2ccc(NC(=O)/C=C/c3ccc(Br)cc3)cc2)no1` gave ADAM17 inh 6, rCAG RNA binder 68*, ADAM10 inh 7, KLK7 zymogen act 1, NR3A LBD binder -2, AHR activator 0, rCAG binder conf 62* and DNA CAG counter 29*.
`CCn1c(SCC(=O)NN=Cc2c[nH]c3ccccc23)nc2ccccc21` gave ADAM17 inh -1, rCAG RNA binder 7, ADAM10 inh 4 and KLK7 zymogen act 0.
Screening Cc1cc(/C=C2\SC(=S)NC2=O)c(C)n1-c1cccc(O)c1 returned ADAM17 inh 1, rCAG RNA binder 52*, ADAM10 inh 5, KLK7 zymogen act 2, NR3A LBD binder 2, AHR activator 9, rCAG binder conf 35* and DNA CAG counter 14*.
Screening COc1ccc(-n2c(SCC(=O)N/N=C/c3ccccc3OCC(=O)O)nc3ccccc3c2=O)cc1 returned ADAM17 inh -9, rCAG RNA binder 43*, ADAM10 inh -15, KLK7 zymogen act 0, NR3A LBD binder -1, AHR activator 4, rCAG binder conf 47* and DNA CAG counter 13*.
`O=C(Cn1cc(COc2ccc(C(=O)c3ccccc3)cc2)nn1)c1ccc(O)cc1` gave ADAM17 inh 0, rCAG RNA binder 14, ADAM10 inh -2, KLK7 zymogen act 0 and NR3A LBD binder -8.
Screening O=C(/C=C/c1ccc([N+](=O)[O-])cc1)Nc1cccc(C(=O)Nc2ccccc2C(=O)O)c1 returned ADAM17 inh 2, rCAG RNA binder 44*, ADAM10 inh 3, KLK7 zymogen act 0, NR3A LBD binder 17*, AHR activator 0, rCAG binder conf 83* and DNA CAG counter 50*.
For O=C1OC(c2ccc3ccccc3c2O)(c2ccc3ccccc3c2O)c2ccccc21 the results were ADAM17 inh 4, rCAG RNA binder 63*, ADAM10 inh 2, KLK7 zymogen act -2, NR3A LBD binder -12, rCAG binder conf 70* and DNA CAG counter 35*.
`Cc1nc2c(C(=O)NCCC(C)C)c[nH]n2c(=O)c1Cc1ccccc1F` gave ADAM17 inh -5, rCAG RNA binder 69*, ADAM10 inh -16, KLK7 zymogen act 0, NR3A LBD binder -28, AHR activator -1, rCAG binder conf 76* and DNA CAG counter 42*.
Screening COC(=O)C[C@@H]1CC[C@@H]2[C@H](COc3ccc(NC(=O)c4ccc(F)c(F)c4)cc3C(=O)N2C)O1 returned ADAM17 inh 1, rCAG RNA binder 4, ADAM10 inh -4 and KLK7 zymogen act 1.
For O=C(CCN1C(=O)/C(=C/c2cccs2)SC1=S)Nc1ccc(C(=O)O)c(O)c1 the results were ADAM17 inh -1, rCAG RNA binder 93*, ADAM10 inh 10, KLK7 zymogen act 0, NR3A LBD binder 1, AHR activator 1, rCAG binder conf 80* and DNA CAG counter 50*.
For Cc1nn(-c2cccc(Cl)c2)c2nc(-c3ccco3)cc(C(=O)O)c12 the results were ADAM17 inh -41, rCAG RNA binder 72*, ADAM10 inh -135, KLK7 zymogen act 3, NR3A LBD binder 0, AHR activator 15, rCAG binder conf 77* and DNA CAG counter 40*.
CCc1nnc(NS(=O)(=O)c2ccc(N=Cc3c(C)[nH]n(-c4cccc(Cl)c4)c3=O)cc2)s1 was read as ADAM17 inh -4, rCAG RNA binder 53*, ADAM10 inh -6, KLK7 zymogen act 0, NR3A LBD binder 20*, AHR activator 8, rCAG binder conf 86* and DNA CAG counter 63*.
For Cc1ccc(-c2cc(C(=O)NN=Cc3cccc4ccccc34)[nH]n2)cc1C the results were ADAM17 inh 2, rCAG RNA binder 20, ADAM10 inh 7 and KLK7 zymogen act -11.
Cc1ccc(-c2nnc(SCC(=O)c3ccc(O)c(O)c3)n2-c2ccc(Cl)cc2)cc1 was read as ADAM17 inh 3, rCAG RNA binder 41*, ADAM10 inh 8, KLK7 zymogen act 0, rCAG binder conf 43* and DNA CAG counter 17*.
